Laboratory results: PubChem BioAssay AID1347074 (Center for Chemical Genomics, University of Michigan, 2019)
Out of some 47,000 compounds screened, about 2,800 (6%) were called active. The full list was thinned out, with actives kept by preference. A number with no mark means an inactive call. Rule as the data show it: active = z-score above about 3 (passing the limit was not always enough); inactive = the rest.

Molecular target: Endoribonuclease Dicer (Homo sapiens) (UniProt Q9UPY3)
Test: Dicer cleavage of pre-miR-21 blockers – biochemical, cat-ELCCA, chemiluminescence, primary screen (AID 1347074);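 also: plate controls were vehicle for no effect and no enzyme for full effect; higher signal means more uncleaved substrate so more Dicer inhibition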
Conditions: cat-ELCCA pre-miR-21 Dicer processing, at 25 µM, stronger effect = higher value

Endoribonuclease Dicer (Homo sapiens), sequence (Q9UPY3 whole entry, looked up): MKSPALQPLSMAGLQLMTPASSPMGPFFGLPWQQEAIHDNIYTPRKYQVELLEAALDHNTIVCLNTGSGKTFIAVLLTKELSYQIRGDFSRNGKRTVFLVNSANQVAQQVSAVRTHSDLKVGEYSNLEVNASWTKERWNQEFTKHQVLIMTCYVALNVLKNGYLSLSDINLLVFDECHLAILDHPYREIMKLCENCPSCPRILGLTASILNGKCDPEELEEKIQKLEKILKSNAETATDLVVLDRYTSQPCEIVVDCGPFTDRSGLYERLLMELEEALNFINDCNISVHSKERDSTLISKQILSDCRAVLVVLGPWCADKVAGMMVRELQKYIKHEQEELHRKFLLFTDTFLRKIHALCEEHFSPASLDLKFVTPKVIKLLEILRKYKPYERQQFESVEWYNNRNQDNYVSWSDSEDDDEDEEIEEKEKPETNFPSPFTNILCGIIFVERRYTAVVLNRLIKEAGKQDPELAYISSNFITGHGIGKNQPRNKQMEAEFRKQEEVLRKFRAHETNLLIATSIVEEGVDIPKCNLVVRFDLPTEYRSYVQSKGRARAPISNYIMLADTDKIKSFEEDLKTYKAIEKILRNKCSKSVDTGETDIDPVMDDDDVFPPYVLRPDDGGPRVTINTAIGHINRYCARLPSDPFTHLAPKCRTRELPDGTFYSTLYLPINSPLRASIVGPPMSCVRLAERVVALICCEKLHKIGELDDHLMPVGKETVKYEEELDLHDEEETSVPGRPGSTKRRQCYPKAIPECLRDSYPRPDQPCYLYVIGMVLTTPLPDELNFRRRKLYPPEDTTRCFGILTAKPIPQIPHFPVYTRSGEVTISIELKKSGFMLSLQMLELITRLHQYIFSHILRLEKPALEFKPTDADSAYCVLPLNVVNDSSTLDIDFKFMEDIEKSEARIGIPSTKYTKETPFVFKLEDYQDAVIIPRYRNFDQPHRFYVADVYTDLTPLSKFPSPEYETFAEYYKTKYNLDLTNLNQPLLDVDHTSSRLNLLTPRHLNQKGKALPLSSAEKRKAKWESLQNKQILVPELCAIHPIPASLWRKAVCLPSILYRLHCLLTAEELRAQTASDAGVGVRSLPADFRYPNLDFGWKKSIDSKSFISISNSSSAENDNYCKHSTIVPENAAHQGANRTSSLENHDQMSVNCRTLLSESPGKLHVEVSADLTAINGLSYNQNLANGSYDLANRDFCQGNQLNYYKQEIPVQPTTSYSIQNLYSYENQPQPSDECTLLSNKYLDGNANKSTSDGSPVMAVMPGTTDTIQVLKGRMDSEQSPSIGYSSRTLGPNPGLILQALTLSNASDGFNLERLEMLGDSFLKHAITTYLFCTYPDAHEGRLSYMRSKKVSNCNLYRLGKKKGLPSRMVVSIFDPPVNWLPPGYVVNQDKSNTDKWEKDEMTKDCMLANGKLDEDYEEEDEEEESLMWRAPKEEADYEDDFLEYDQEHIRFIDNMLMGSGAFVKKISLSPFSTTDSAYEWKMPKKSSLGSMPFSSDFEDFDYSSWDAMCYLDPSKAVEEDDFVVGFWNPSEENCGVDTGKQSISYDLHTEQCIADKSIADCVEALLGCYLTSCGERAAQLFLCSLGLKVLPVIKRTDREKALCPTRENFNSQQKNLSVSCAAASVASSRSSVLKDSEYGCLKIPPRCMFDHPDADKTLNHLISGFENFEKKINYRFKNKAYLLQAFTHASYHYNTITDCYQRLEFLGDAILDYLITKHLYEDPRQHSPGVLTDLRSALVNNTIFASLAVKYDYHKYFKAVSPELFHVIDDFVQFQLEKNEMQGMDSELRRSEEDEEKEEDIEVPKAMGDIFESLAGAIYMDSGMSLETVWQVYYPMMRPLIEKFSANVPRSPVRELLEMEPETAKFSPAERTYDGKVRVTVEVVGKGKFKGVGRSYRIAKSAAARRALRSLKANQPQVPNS

SMILES	z-score
CNNC(=S)Nc1ccc(F)c(C)c1	1.79
Cc1cc(C)nc(N2CCN(c3ncnc4sc5c(c34)CCCC5)CC2)n1	5.88
O=C1c2ccccc2C(=O)N1CN1CCC(CCCC2CCN(CN3C(=O)c4ccccc4C3=O)CC2)CC1	2.46
C/C(=N\NC(=S)Nc1cccc(F)c1)c1ccco1	5.72 (active)
O=c1c(-c2ccc(OC3O[C@H](CO)[C@@H](O)[C@H](O)[C@H]3O)cc2)coc2cc(O)cc(O)c12 (some centres undefined)	0.24
COc1ccc2cc(S(=O)(=O)N3CCN(C(c4ccccc4)c4ccccc4)CC3)ccc2c1	0.57
CCCCn1nnc2sc3c(c2c1=O)CCCC3	-0.96
CCOC(=O)Cc1csc(NC(=O)Nc2cccc3ccccc23)n1	6.9
NNC(=O)c1cnn(-c2ccccc2)c1C(F)(F)F	-1.32
CCCCN(CC)c1ncnc2ccc(C)cc12	3.53 (active)
Cc1[nH]n(C)c(=O)c1C(=O)c1c(-c2c(Cl)cccc2Cl)noc1C	-0.59
CCCCc1ccc(-n2c(-c3ccc(F)cc3)coc2=O)cc1	9.25 (active)
CCOC(=O)N/N=C/c1ccccc1Cl	-1.05
COc1ccc(C2CC(=O)c3cn4nc(C)nc4nc3C2)cc1OC (centres undefined)	-0.07
CCOc1ccc(S(=O)(=O)N2CCSC2c2cccc(Cl)c2)cc1 (centres undefined)	1.41
CCC(C)c1ccc(O)c(/C=N/Nc2ccccc2)c1 (centres undefined)	6.05 (active)
CCOCCOC(=O)C1=C(C)NC2=C(C(=O)CCC2)C1c1ccc(O)c(OCC)c1 (centres undefined)	-0.34
Cc1cc(C)c2c(c1)C(=O)C(c1cc(=O)c3ccccc3[nH]1)C2=O (centres undefined)	1.92
O=C1C2=C(Nc3ccccc3S(=O)(=O)C2c2ccc(Cl)cc2)c2ccccc21 (centres undefined)	5.21 (active)
COc1ccc(CCNC(N)=O)cc1OC	5.13 (active)
O=C(O/N=C(/Cc1ccccc1)C(F)(F)F)c1ccc(Cl)cc1	-0.11
COc1cc(OC)cc(-c2nc(-c3ccc(-c4ccccc4)nc3OC)no2)c1	1.1
FC(F)(F)c1nc(-c2ccccc2)ncc1-c1nnnn1-c1ccccc1	3.06 (active)
CCc1ccc(C2c3c(oc4ccc(C)cc4c3=O)C(=O)N2c2nccs2)cc1 (centres undefined)	0.49
O=C1CC(N2CCN(c3cccc(Cl)c3)CC2)C(=O)N1c1cccc(Cl)c1 (centres undefined)	0.79

SMILES	z-score
CCOC(=O)C1=C(C)NC2=C(C(=O)c3ccccc32)C1c1cc(Br)c(OC)c(OC)c1 (centres undefined)	1.14
NC(=S)NNC(=O)c1cccc(C(F)(F)F)c1	33.4 (active)
CCOC(=O)C(Nc1cccc(Cl)c1)C(=O)OCC	-1.26
CCCc1cc(-c2n[nH]c(C)c2-c2ccc3c(c2)OCCO3)c(O)cc1O	7.51 (active)
O=S(=O)(c1cccc(-c2cn3cccnc3n2)c1)N1CCCC1	0.36
COC(NC(=O)c1ccccc1)(C(F)(F)F)C(F)(F)F	-0.72
Cc1ccc2nc(Nc3ncc4c(n3)CC(C)(C)CC4=O)nc(C)c2c1	1.2
c1ccc(C2=Nc3cccc4cccc(c34)N2)cc1	-0.61
Cn1nccc1NS(=O)(=O)c1ccc(F)cc1	-0.57
O=C1C=C(NNc2ccccc2)CCC1	3.26 (active)
O=C(c1cccnc1)N(c1cc2sc(=O)oc2c2ccccc12)S(=O)(=O)c1ccccc1	-2.86
CCCCN1C(=O)C2(/C(=C(/O)c3ccc(F)cc3)C(=O)C(=O)N2CCCOC)c2ccccc21 (centres undefined)	2.27
O=C(Oc1ccc(Br)cc1)c1cccnc1	5.46 (active)
O=C(CSc1nnc(-c2ccco2)c(-c2ccco2)n1)Nc1ccc(Br)cc1	-1.71
C=C1c2c(Cl)ccc(O)c2C(O)=C2C(=O)[C@]3(O)C(O)=C(C(N)=O)C(=O)[C@@H](N(C)C)[C@@H]3[C@@H](O)C12 (some centres undefined)	15.5 (active)
c1ccc2[nH]c(NCCN3CCOCC3)nc2c1	-0.76
O=C(NC(=O)c1c(F)cccc1F)Nc1ccc(Br)cc1F	0.21
O=c1n(Cc2ccccc2)c2ccccc2n1Cc1ccccc1	-0.36
Cc1cccc(Cl)c1N=C(N)N=C(N)N	1.97
CCOC(=O)c1c(C)n(CCOc2ccc(F)cc2)c2ccc(O)cc12	4.76 (active)
O=C(CSc1nc2c(c(C(F)(F)F)n1)CCc1ccccc1-2)N1CCOCC1	0.53
FC(F)(F)c1ccc(/C=N/Nc2nccc(C(F)(F)F)n2)cc1	0.54
CCCCN1C(=O)C(c2c(C)[nH]n(-c3ccccc3)c2=O)(C(F)(F)F)C2=C1CC(C)(C)CC2=O (centres undefined)	-2.96
Cc1cc2n(n1)C(c1cc(C(C)(C)C)c(O)cc1O)Nc1ccccc1-2 (centres undefined)	3.4 (active)
CN(C)[C@@H]1C(=O)C(C(N)=O)=C(O)[C@@]2(O)C(=O)C3=C(O)c4c(O)ccc(Cl)c4[C@@H](O)[C@H]3C[C@@H]12	0.22

SMILES	z-score
CN(C)c1ccc(NC(=O)CSc2nc(-c3ccco3)cc(C(F)(F)F)n2)cc1	-1.78
COc1ccc(COC(=O)C2=C(C)NC3=C(C(=O)CCC3)C2c2ccc(Br)cc2)cc1 (centres undefined)	0.32
CC(C)=NNS(=O)(=O)c1ccc(C)cc1	-6.01
O=C(O)C1Nc2ccc(Cl)cc2C2C=CCC12 (centres undefined)	15.4 (active)
CCCC1c2ccsc2CCN1C(=S)Nc1ccccc1C(=O)OC (centres undefined)	-0.25
CCCCOc1cc(O)c2c(=O)cc(-c3ccccc3)oc2c1	-0.66
O=C(NC(=S)Nc1nc(-c2ccc(Cl)cc2)cs1)C1CC1	1.34
O=[N+]([O-])c1ccc(CSc2nc3cc(Cl)c(F)cc3[nH]2)cc1	0.13
COc1ccc(C2CC(=O)C3=C(C2)Nc2ccccc2NC3c2cc(F)ccc2F)cc1 (centres undefined)	3.99 (active)
CC(C)Cn1c(Cn2c3ccccc3c3ccccc32)n[nH]c1=S	3.9 (active)
CC(=O)NC(Cc1c[nH]c2ccccc12)C(=O)O (centres undefined)	2.44
COc1ccc2[nH]cc(CCC(=O)O)c2c1	2.43
Cc1cc(NC(=O)Nc2ccccc2)n(-c2ccccc2)n1	-0.46
O=S(=O)(c1ccc(C2Nc3ccc(Cl)cc3C3C=CCC32)cc1)N1CCOCC1 (centres undefined)	-0.43
O=C1CC(Cc2ccc(Cl)cc2)C(=O)N1c1ccccc1 (centres undefined)	0.01
COc1cc(C)c(Cl)cc1S(=O)(=O)n1ccnc1	-0.35
CCCCSC1=C(C#N)C(=O)NC(C)S1 (centres undefined)	1.98
COc1ccc2cccc(OC)c2n1	-1.05
CC1CC(=O)Nc2ccccc2N1C(=O)Nc1cccc(Cl)c1Cl (centres undefined)	-0.93
COc1ccccc1C1=Nc2cccc3cccc(c23)N1	-0.3
CC(C)(C)NC(=O)NCCCN1CCOCC1	0.22
Cc1sc2nc(-c3ccccc3F)oc(=O)c2c1C	3.11 (active)
C#CC(CCN1CCCCC1)(OC)c1ccccc1 (centres undefined)	-0.6
Cc1nc(-c2ccc(S(=O)(=O)N3CCCN(c4ncc(C(F)(F)F)cc4Cl)CC3)s2)cs1	-1.58
Cc1ccc(OS(=O)(=O)c2ccc(F)cc2)c([N+](=O)[O-])n1	-1.06

SMILES	z-score
O=C(C1Sc2nnc(-c3ccccc3)n2NC1c1ccc(F)cc1)N1CCOCC1 (centres undefined)	2.92
Cc1ccc(N2C(=O)c3oc4cc(C)c(C)cc4c(=O)c3C2c2ccc(O)cc2)nc1 (centres undefined)	0.43
CC1=N/C(=C/c2ccccc2Cl)C(=O)O1	3.5 (active)
O=c1c2cc(-c3ccccc3)sc2n(Cc2ccccc2Cl)c(=O)n1-c1ccccc1	0.38
CC(C)c1nnc(NC(=O)Cn2c(=O)sc3ccccc32)s1	0.59
COCCOC(=O)c1c(C)oc2ccc(NS(=O)(=O)c3ccc(Cl)cc3)cc12	-0.11
COC(=O)/C=C(\Nc1ccccc1Oc1ccc(Cl)cc1Cl)C(=O)OC	2.01
Cc1[nH]c2ccccc2c1C1(O)C(=O)Nc2ccccc21 (centres undefined)	0.91
Cn1c(C(=O)O)ccc1S(=O)(=O)N(Cc1ccccc1)Cc1ccccc1	-0.36
CC(C)N(CCC#N)CN1C(=O)c2ccccc2C1=O	1.63
Cc1cccn2cc(-c3cccc(S(=O)(=O)N4CCCCC4)c3)nc12	0.61
ONC(=Nc1cccc(Cl)c1)c1ccccc1	0.78
CC1=C(C(=O)OCC2CCCO2)C(c2cccs2)C2=C(CC(c3cccs3)CC2=O)N1 (centres undefined)	1.27
CCc1c(C)nc2cc(-c3ccc(Br)cc3)[nH]n2c1=O	1.4
COc1ccc(-c2cc(C(F)(F)F)nc(SCC(=O)NC3CCCC3)n2)cc1OC	1.64
O=C(O)CC1S/C(=N\N=C\c2ccco2)NC1=O (centres undefined)	-0.87
Cc1ccc(C2Nc3cccc4cccc(c34)N2)cc1	3.06 (active)
CC1=CC(C)(C)N(S(=O)(=O)c2ccc(C)cc2)c2cc3c(cc21)OCO3	3.26 (active)
Cc1cc(=O)[nH]c(SCc2cn3cccnc3n2)n1	3.69 (active)
CCc1ccc(C(=O)/C=C/Sc2ccccn2)cc1	4.22 (active)
Cn1c(N2CCCCC2)nc2c1c(=O)n(Cc1ccc(Cl)cc1Cl)c(=O)n2C	-1.04
Cc1ncc([N+](=O)[O-])n1CCOC(=O)c1ccc(Br)cc1	-0.13
CCOC(=O)Cn1c(Sc2nc3c(c(=O)n(C)c(=O)n3C)n2C)nc2ccccc21	2.22
NC(=S)N/N=C/c1ccc(Cl)c(Cl)c1	-1.14
